Marburg entry inh: qHTS for inhibitors of binding or entry into cells for Marburg Virus. Marburg virus pseudotyped entry inhibition, cell reporter. Potency, µM (titrated, usually from 37.8 µM), for the others: at the top dose activity change, negative = inhibition, actives largely listed as inhibitors. actives 1.8% (n = 300,000); calls by dose curve; tested in HEK293 cells; further: potency means the concentration at half of the fitted maximal effect; on the % scale 0 is the no-effect control and ±100 the full control effect
HCV inh: qHTS Assay for Inhibitors of Hepatitis C Virus (HCV). Huh7.5.1 HCVcc-Cre infection, luciferase reporter, 44 h. Potency, µM (series often up to 41.8 µM), inactives show at the highest dose activity change, negative = inhibition, hits mostly inhibitors. actives 3.4% (n = 340,000); active means well fitted inhibition curve with a large enough effect; inconclusive means small, poorly fitted or top-dose-only effect, or another doubt; inactive means no such curve, though single readings can be large or run the other way; further: potency means the concentration at half of the fitted maximal effect; on the % scale 0 is the no-effect control and ±100 the full control effect
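1,000 cells/well; 4 h culture; + compound; + HCVcc-Cre (~0.5 moi); 44 h; luciferase substrate, RT 15 min; read 15 sec.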
HCMV inh: qHTS Assay for inhibitors of the human cytomegalovirus (HCMV). activity change, negative = inhibition, % at 57.5 µM. HFF cells, HCMV-luciferase reporter, 72 h; active compounds read low. AID 1259415, 2018. actives 4.5% (n = 410,000); in the data active means activity change below about -60%; inconclusive means no clear call, values can overlap the other calls; inactive means above about -39%; further: on the % scale 0 is the no-effect control and ±100 the full control effect
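Human foreskin fibroblasts infected with luciferase-reporter HCMV at MOI 1 PFU/cell, compounds at two doses. Luciferase measured 72 h post infection; normalized to buffer-only basal and Salinomycin (10uM) controls.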
SARS PLP yeast: qHTS of Yeast-based Assay for SARS-CoV PLP; S. cerevisiae expressing SARS-CoV PLpro, growth rescue; Potency, µM (highest dose often 32.9 µM), without a hit: at the highest dose activity, positive = growth rescue, usual class: activators; actives 0.19% (n = 330,000); AID 485353, 2010; calls by dose curve; further: potency means the concentration at half of the fitted maximal effect; 0% is about no effect; nearly all actives have a fitted effect of over 55% in size
FMDV antiviral: High Throughput Screening for Foot and Mouth Disease Virus Antivirals; FMDV antiviral cell-based qHTS; Potency, µM (top dose mostly 57.9 µM), for inactives: at the highest dose activity change, negative = inhibition, usual class: inhibitors; actives 1.2% (n = 410,000); calls by dose curve; tested in HEK293T cells; further: read-out not given here; potency means the concentration at half of the fitted maximal effect; on the % scale 0 is the no-effect control and ±100 the full control effect; nearly all actives have a fitted effect of over 45% in size
Lassa entry inh: qHTS for Inhibitors of binding or entry into cells for Lassa Virus. Lassa virus pseudotype entry inhibition, cell reporter. AID 540256, 2011. Potency, µM (titrated, usually from 37.9 µM), inactives show at the top dose activity change, negative = inhibition, most hits filed as inhibitors. actives 1.2% (n = 300,000); calls by dose curve; tested in HEK293 cells; further: potency means the concentration at half of the fitted maximal effect; on the % scale 0 is the no-effect control and ±100 the full control effect; nearly all actives have a fitted effect of over 50% in size
* = called active by the depositor; ? = inconclusive; . = not tested or not shown; ! = a repeat was not active; [ ] = remark or other dose. Only some compounds are listed: those with a hit (about 8% of all), similar ones and a draw of the others.

SMILES	Marburg entry inh	HCV inh	HCMV inh	SARS PLP yeast	FMDV antiviral	Lassa entry inh
CCN1CCN(c2ccc(S(=O)(=O)N3CCCCC3)cc2NC(=O)/C=C/c2ccc(Cl)cc2)CC1	?	32µM*	4	.	-19%	18µM*
Cc1cc(C)c2c(c1)/C(=C/C(=O)c1ccc(Br)s1)C(=O)N2	?	11µM*	-103*	2%	?	?
Cc1cc(=O)n2ccccc2c1C#N	19%	8%	7	11%	0%	30%
CC(C)CCNC(=O)C(c1ccco1)N(CC1CCCO1)C(=O)Cn1nnc2ccccc21 (centres undefined)	4%	-2%	-2	14%	11%	4%
COc1ccccc1NC(=O)N1CC=C(c2c[nH]c3ccccc23)CC1	21%[46.1 µM]	.	43	.	-2%	.
O=C(COC(=O)c1cccc(S(=O)(=O)N2CCc3ccccc3C2)c1)NCc1ccco1	-16%	11%	-27	-2%	7%	-1%
Cc1ncc2c(c1CNC(=O)c1ccc3c(c1)OCO3)CCN(C(=O)c1cnsn1)C2	.	.	.	.	6%	.
COc1ccc(Cl)cc1Nc1ncnc2c1nc1n2CCCC1	.	.	-28	.	0%	?
CCc1cc2c(=O)c(-c3ccc4c(c3)OCCO4)coc2cc1OC(=O)c1ccco1	?	10µM*!	-34	1%	19%	?
CCC(=O)Nc1nc2ccccc2n1Cc1ccc(Cl)cc1	12µM*	?	-76*	-2%	?	?
COc1ccc(-c2nc3scc(CCNS(=O)(=O)c4ccc5c(c4)OCCO5)n3n2)cc1	.	.	-24	.	6%	-5%[46.1 µM]
COc1ccccc1C(=O)N1CCN(c2nc3cc(C)c(C)cc3cc2C#N)CC1	8.9µM*	?	?	-34%	?	10µM*
COc1cc(/C=N/NC(=O)c2cc(-c3ccccc3Cl)nc3ccccc23)cc(OC)c1O	-5%[46.1 µM]	-12%	32	.	1%	?
CC(=O)c1ccc(N2CCC(c3cc(-c4ccc(Cl)cc4Cl)n[nH]3)CC2)c([N+](=O)[O-])c1	?	11µM*	-60*	-10%	20µM*	?
NCC(O)COc1cccc2ccccc12 (centres undefined)	.	.	.	.	-6%	.
O=C(NCc1ccc(Cl)cc1)C1CCN(S(=O)(=O)Cc2ccccc2)CC1	-14%[46.1 µM]	.	-16	.	-19%	16%[46.1 µM]
CCC1CCCCN1CCCNC(=O)CSc1nc2nc(C)c(Cc3ccccc3Cl)c(C)n2n1 (centres undefined)	.	-25%	0	1%	5%	.
Cc1cccc(-c2nc3c(cnn3-c3ccccc3)c(=O)n2-c2cccc(Cl)c2)c1	.	.	-25	.	12%	?
CC1CC(C)CN(Cc2nc(N)nc(Nc3ccc4ccccc4c3)n2)C1 (centres undefined)	?	13µM*	-3	1%	-28%	?
CCOc1ccc(OCc2cccc(C(=O)N3CCCCCC3)c2)cc1	?	-34%	-4	0%	-72%	3.5µM*
CCOC(=O)N1CCN(C(=O)c2cccc(N3C(=O)NC4CC3(C)Oc3ccc(Cl)cc34)c2)CC1 (centres undefined)	-11%[46.1 µM]	-14%	-71*	.	?	-16%[46.1 µM]
Cc1cccc(C(=O)N2CCCC(CCC(=O)N3CCN(c4ccccn4)CC3)C2)c1C (centres undefined)	.	?	-86*	-2%	?	.
CCC(CC)COC(=O)C(C#N)c1nc2ccccc2nc1N1CCN(CC)CC1 (centres undefined)	5.2µM*	?	-8	1%	?	?
C/C(=N\NC(=O)c1ccc(N2CCCC2=O)cc1)c1ccc(O)cc1O	.	?	5	-2%	0%	.
Cc1ccc(NC(=O)c2nc(S(=O)(=O)Cc3ccccc3C)ncc2Cl)cc1C	?	?	-98*	-30%	40µM*	?
SMILES	Marburg entry inh	HCV inh	HCMV inh	SARS PLP yeast	FMDV antiviral	Lassa entry inh
COc1cc(-c2noc(-c3cc(C(C)C)[nH]n3)n2)cc(OC)c1OC	.	.	-16	.	-16%	-2%[46.1 µM]
COCCNC(=O)C1CCCN(C(=O)c2ccnc(Cl)c2)CC1 (centres undefined)	.	.	-69*	.	-15%	.
CN(CC(=O)Nc1ccccc1Cl)C(=O)c1cccc(S(=O)(=O)N2CCN(c3ccccc3)CC2)c1	?	?	-77*	.	?	?
COc1ccc(N(C(=O)COc2ccc(Br)cc2)S(=O)(=O)c2ccc(C)cc2)cc1	.	.	-1	.	14%	-10%[46.1 µM]
Cc1cc(NC(=O)NC(=O)c2ccccc2NC(=O)C(C)N)ccc1Oc1ncc(Br)cn1 (centres undefined)	?	-23%	-83*	.	15%	?
CCOC(=O)C1(N(CC)CC)Sc2cc(C)ccc2NC1=O (centres undefined)	?	?	-14	-11%	-17%	?
CC1CC(=O)c2c(cc3c(-c4c(O)cc(O)c5c(O)c6c(cc45)OC(C)CC6=O)c(O)cc(O)c3c2O)O1 (centres undefined)	.	4.5µM*	.	0%	35µM*	.
CC(C)N1CCC(N2CCN(C/C=C/c3ccc(F)cc3)CC2CCO)CC1 (centres undefined)	?	10µM*	12	1%	-10%	?
O=Cc1ccc(-c2ccc([N+](=O)[O-])cc2Cl)o1	2%[46.1 µM]	1%	-66*	-11%	-15%	2%
Nc1ccc(Oc2cccc(Oc3ccc(N)cc3)c2)cc1	?	-11%	-76*	-7%	10µM*	?
CCN(CC)S(=O)(=O)c1ccc(N/N=C(\C)c2ccc(OC)cc2O)nc1	.	?	-62*	10%	-21%	.
COc1ccc2c(=O)c(OC)c(-c3ccccc3)oc2c1	.	.	.	.	11%	.
CCCCc1nn2c(=O)cc(COC(=O)CNC(=O)c3ccccc3C)nc2s1	.	.	-2	.	14%	21%[46.1 µM]
Cc1ccc(N2CCN(C(=O)c3cnn(-c4ccc(C)c(C)c4)c3C3CCNCC3)CC2)c(C)c1	.	.	-97*	.	-13%	?
CCOC(=O)c1c(-c2ccccc2)csc1NC(=O)CSc1nc(N)cc(N)n1	?	13µM*	-67*	5%	18µM*	-2%
Cc1ccc2c(c1)c1c3n2CCN(C(=O)c2ccc(C(F)(F)F)cc2)C3CCC1 (centres undefined)	1%[46.1 µM]	.	-1	.	-18%	-3%[46.1 µM]
COC(=O)c1ccc(CSc2c(C(C)C)cnc3c2c(=O)n(C)c(=O)n3C)cc1	.	.	97	.	?	?
CCCN1C(=O)C(C#N)C(C)=CC1C (centres undefined)	-4%	.	.	.	.	.
CC(C)Cc1nc2cc(NS(=O)(=O)N(C)C)cc(C(=O)N3CC4(C)CC3CC(C)(C)C4)c2n1C (centres undefined)	.	.	.	.	23%	.
CCCOC(=O)/C(=C\c1ccc([N+](=O)[O-])o1)NC(=O)c1ccccc1	-7%	14µM*	-12	-17%	-1%	-5%
CC(C)C[C@H]1COc2c(Cl)cccc2S(=O)(=O)N1Cc1ccc(Cl)cc1	.	.	.	.	.	-14%[46.1 µM]
Cc1ccc(NS(=O)(=O)c2ccc3c(c2)oc(=O)n3C)cc1C	2%	?	-101*	-2%	15%	-2%

Bioassay records as filed in PubChem BioAssay.
